Measured values from the supplement of paper PMC11732987, “Enantioselective OTUD7B fragment discovery through chemoproteomics screening and high-throughput optimisation” (Communications Chemistry, 2025).
A number with no mark means an inactive call.

Legend:
Assay in all cases: log2 ratio of Biotin-Ahx-Ub-VS probe labelling (fragment/DMSO); higher = less target engagement (more negative = stronger competition), active = hit call of the paper (q ≤ 0.05, log2 ratio ≤ -1)
Settings in all cases: compound concentration: 200 uM; treatment time: 3 h
UniProt O00507 = target: UniProt O00507
Procedure, shortened: (§1)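 Values give the average log2 ratio of fragment to vehicle, assessed by unpaired t-test on global-median-normalised Spectronaut label-free quantities. Proteins needed ≥2 unique peptides. HEK293T lysate (495 µg per sample) was treated in triplicate with fragment at 200 µM or vehicle for 3 h and then with Biotin-Ahx-Ub-VS at 0.5 µM final for 1 h. Labelled DUBs were NeutrAvidin-enriched, digested and run by diaPASEF LC-MS/MS.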

UniProt P51784 = target: UniProt P51784
Procedure, shortened: as §1

UniProt Q5T2D3 = target: T1, UniProt Q5T2D3
T1 sequence (whole entry): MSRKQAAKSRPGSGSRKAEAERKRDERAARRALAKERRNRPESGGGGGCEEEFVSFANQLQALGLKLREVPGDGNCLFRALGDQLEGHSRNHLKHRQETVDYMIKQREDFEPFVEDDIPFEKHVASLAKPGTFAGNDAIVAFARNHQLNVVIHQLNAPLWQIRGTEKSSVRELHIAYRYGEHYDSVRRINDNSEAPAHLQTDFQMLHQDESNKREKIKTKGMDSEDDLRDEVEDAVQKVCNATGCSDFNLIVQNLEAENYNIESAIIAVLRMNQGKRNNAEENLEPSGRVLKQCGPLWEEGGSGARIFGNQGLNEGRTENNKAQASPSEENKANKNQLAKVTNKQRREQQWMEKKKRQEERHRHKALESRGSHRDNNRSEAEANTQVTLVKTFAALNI
Procedure, shortened: as §1

UniProt Q8TE49 = target: T2, UniProt Q8TE49
T2 sequence (whole entry): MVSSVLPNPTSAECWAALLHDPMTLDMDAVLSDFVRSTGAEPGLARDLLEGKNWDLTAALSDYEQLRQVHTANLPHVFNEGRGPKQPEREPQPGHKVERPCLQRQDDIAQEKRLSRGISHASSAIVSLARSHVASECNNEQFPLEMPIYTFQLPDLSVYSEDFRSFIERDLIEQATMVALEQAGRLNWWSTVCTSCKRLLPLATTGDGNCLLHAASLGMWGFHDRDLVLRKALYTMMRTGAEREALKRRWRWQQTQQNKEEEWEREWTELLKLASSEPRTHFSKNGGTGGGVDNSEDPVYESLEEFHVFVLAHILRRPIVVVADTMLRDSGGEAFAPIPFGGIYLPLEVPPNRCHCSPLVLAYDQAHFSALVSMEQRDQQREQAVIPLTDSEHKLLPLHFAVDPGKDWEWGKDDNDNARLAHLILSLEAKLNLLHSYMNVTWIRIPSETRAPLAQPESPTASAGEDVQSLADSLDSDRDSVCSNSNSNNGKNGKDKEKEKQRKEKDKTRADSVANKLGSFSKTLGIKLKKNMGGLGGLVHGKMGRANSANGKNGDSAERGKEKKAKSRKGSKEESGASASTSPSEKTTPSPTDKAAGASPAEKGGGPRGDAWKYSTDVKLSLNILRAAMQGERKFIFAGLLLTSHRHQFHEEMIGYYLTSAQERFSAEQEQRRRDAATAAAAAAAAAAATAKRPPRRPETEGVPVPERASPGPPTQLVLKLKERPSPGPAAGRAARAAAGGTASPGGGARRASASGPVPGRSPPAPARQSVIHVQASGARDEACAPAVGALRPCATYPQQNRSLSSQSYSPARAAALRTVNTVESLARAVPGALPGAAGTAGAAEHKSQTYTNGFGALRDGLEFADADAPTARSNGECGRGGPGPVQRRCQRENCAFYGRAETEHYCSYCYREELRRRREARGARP
Procedure, shortened: as §1

UniProt Q9P2H5 = target: T3, UniProt Q9P2H5
T3 sequence (whole entry): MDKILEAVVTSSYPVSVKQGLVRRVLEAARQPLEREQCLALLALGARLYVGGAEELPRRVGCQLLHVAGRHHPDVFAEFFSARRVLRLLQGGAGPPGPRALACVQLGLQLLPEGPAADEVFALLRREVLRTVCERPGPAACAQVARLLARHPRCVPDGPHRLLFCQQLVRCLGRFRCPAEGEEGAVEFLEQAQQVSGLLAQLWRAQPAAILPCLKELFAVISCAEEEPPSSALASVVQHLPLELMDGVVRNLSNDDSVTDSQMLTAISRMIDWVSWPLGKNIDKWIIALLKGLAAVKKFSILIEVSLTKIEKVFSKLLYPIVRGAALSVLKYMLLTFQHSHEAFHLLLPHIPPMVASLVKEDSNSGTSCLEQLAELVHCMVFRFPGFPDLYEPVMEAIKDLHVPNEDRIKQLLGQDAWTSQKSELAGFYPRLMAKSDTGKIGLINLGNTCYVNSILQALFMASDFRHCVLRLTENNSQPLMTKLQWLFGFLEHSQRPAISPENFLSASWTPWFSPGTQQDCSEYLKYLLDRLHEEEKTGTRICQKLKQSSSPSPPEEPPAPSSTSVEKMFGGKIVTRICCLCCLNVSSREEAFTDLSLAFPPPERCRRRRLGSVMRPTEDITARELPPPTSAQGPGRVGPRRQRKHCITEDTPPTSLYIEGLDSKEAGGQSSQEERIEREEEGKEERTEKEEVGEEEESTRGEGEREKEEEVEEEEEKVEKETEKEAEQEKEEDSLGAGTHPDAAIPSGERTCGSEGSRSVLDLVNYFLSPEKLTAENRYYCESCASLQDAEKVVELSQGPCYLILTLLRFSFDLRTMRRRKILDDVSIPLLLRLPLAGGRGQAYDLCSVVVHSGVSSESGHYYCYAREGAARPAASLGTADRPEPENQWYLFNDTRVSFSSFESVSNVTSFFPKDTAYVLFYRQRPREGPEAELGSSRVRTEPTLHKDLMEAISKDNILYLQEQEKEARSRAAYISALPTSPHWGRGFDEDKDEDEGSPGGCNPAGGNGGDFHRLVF
Procedure, shortened: as §1

UniProt Q9UGI0 = target: T4, UniProt Q9UGI0
T4 sequence (whole entry): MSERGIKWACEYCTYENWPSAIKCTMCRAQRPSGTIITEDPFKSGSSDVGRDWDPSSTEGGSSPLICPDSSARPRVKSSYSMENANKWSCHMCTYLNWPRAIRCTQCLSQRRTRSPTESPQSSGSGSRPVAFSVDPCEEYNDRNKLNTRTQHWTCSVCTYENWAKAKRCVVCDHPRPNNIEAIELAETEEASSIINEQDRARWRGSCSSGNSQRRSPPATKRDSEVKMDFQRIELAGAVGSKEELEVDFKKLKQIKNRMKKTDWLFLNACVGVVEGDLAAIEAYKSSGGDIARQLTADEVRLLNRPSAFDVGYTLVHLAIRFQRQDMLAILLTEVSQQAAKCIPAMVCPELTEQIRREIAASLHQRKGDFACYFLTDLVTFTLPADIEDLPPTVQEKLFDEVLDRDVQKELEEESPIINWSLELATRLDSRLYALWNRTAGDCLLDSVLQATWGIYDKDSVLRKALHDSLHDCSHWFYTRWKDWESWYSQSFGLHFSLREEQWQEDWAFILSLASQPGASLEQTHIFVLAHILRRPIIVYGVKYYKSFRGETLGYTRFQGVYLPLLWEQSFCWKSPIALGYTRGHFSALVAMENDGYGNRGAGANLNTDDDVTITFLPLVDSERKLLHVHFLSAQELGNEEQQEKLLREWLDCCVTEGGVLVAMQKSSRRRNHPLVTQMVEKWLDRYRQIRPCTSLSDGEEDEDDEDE
Procedure, shortened: as §1

YOD1 = target: T5, YOD1 (UniProt Q5VVQ6)
T5 sequence (whole entry): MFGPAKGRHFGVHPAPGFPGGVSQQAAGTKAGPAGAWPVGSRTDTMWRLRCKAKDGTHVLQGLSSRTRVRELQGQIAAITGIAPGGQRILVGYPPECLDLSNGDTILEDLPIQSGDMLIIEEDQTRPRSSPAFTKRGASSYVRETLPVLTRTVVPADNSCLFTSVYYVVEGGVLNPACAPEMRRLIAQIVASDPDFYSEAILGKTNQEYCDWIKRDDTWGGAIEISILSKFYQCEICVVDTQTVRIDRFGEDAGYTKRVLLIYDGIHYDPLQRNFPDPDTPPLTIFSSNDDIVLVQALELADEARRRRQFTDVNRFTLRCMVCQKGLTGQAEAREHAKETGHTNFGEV
Procedure, shortened: as §1

Chain of UniProt P51784 (P51784 whole entry): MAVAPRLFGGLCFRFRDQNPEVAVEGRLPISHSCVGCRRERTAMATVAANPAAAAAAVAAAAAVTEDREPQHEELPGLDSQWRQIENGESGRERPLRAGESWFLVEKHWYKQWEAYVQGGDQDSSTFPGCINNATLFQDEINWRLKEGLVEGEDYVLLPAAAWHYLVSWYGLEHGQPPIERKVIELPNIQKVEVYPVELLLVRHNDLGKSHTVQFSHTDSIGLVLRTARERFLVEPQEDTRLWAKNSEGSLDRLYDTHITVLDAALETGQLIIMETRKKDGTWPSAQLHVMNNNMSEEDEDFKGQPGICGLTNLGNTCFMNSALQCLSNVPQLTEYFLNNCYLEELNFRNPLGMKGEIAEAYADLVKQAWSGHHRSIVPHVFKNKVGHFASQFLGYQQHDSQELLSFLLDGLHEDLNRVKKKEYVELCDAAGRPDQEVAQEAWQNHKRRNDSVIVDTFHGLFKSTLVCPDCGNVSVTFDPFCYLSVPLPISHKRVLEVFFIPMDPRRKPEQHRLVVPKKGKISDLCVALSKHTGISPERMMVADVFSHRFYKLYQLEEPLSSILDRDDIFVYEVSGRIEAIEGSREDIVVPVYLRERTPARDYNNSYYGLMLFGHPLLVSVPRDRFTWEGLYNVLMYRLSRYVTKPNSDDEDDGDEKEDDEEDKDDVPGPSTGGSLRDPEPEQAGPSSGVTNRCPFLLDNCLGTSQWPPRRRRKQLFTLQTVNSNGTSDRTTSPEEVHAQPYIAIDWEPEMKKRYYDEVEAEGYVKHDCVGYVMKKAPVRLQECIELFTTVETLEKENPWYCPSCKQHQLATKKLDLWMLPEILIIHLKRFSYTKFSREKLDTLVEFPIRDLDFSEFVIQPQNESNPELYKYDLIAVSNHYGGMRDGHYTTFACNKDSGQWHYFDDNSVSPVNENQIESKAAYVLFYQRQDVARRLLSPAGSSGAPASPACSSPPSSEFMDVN
Chain of UniProt O00507 (O00507 whole entry, the tested form may be a part): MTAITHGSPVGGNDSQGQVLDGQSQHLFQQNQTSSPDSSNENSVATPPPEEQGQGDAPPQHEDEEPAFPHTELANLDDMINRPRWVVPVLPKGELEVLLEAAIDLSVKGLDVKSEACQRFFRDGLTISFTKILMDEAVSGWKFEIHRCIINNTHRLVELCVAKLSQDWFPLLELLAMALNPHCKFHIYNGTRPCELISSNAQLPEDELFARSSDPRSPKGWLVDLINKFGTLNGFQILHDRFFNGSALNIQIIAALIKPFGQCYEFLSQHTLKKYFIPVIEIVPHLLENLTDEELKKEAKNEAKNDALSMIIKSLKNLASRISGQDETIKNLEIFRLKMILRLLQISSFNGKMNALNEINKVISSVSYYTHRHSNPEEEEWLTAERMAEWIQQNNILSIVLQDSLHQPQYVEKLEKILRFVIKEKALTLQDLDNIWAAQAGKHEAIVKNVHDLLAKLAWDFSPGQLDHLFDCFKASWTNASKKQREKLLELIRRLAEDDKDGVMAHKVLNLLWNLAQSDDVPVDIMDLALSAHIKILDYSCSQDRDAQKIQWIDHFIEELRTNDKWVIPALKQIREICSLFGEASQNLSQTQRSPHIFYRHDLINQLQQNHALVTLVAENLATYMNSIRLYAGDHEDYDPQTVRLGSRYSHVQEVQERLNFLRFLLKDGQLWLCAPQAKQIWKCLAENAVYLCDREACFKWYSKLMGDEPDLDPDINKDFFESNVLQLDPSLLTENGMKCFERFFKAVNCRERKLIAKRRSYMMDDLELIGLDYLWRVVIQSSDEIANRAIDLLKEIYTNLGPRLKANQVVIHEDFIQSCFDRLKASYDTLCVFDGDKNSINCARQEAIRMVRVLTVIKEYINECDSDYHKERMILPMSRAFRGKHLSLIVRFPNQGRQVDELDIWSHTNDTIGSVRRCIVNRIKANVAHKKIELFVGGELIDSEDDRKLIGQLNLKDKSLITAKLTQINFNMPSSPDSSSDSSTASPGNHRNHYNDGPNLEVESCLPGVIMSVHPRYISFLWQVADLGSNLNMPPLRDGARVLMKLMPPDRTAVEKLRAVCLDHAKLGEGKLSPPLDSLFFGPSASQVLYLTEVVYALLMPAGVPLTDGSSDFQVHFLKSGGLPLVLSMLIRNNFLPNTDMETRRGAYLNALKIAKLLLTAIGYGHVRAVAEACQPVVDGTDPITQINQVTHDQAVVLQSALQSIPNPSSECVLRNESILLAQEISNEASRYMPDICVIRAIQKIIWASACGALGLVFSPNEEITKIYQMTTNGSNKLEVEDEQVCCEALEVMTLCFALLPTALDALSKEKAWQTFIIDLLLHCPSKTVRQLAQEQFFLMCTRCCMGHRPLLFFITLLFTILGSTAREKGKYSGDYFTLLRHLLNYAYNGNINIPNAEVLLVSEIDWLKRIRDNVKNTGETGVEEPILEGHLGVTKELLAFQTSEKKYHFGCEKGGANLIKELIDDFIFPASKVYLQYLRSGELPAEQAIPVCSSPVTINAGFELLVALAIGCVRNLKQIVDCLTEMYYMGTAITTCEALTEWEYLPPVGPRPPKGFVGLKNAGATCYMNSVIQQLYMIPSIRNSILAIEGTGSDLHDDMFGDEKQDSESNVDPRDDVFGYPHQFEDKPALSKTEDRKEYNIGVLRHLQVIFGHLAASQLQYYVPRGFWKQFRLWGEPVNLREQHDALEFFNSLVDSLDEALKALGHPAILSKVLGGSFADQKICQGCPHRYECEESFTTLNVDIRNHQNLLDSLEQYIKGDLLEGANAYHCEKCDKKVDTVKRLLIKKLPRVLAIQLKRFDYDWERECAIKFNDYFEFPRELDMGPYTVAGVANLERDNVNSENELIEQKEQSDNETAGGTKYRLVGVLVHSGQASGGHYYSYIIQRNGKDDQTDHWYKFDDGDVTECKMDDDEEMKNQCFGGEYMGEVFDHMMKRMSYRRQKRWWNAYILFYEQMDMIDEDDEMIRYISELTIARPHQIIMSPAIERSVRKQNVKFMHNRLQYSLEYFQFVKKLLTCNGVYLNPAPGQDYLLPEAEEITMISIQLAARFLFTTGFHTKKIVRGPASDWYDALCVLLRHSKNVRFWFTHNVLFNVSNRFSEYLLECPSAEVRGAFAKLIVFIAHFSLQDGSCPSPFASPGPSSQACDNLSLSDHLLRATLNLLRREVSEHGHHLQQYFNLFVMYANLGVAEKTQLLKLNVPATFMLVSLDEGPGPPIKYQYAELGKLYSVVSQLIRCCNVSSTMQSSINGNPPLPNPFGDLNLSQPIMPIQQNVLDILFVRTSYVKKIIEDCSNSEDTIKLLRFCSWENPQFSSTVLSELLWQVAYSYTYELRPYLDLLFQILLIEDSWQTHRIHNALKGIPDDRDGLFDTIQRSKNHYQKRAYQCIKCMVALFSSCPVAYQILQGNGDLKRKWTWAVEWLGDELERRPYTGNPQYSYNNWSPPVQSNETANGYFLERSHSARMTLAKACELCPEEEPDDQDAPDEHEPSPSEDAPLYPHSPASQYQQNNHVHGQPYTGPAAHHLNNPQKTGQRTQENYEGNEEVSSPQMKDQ

| Compound | log2 ratio of Biotin-Ahx-Ub-VS probe labelling (UniProt O00507) | log2 ratio of Biotin-Ahx-Ub-VS probe labelling (UniProt P51784) | log2 ratio of Biotin-Ahx-Ub-VS probe labelling (UniProt Q5T2D3) | log2 ratio of Biotin-Ahx-Ub-VS probe labelling (UniProt Q8TE49) | log2 ratio of Biotin-Ahx-Ub-VS probe labelling (UniProt Q9P2H5) | log2 ratio of Biotin-Ahx-Ub-VS probe labelling (UniProt Q9UGI0) | log2 ratio of Biotin-Ahx-Ub-VS probe labelling (YOD1) |
| --- | --- | --- | --- | --- | --- | --- | --- |
| CNC(=O)C1CCN(C(=O)CCl)CC1 | -0.581 | 0.091 | 0.0899 | -0.129 | 0.179 | 0.0343 | -0.239 |
| O=C(CCl)N1CCC2(CCC(O)CC2)CC1 | 0.0905 | 0.0738 | -0.238 | -0.64 | -0.118 | -0.316 | 0.0256 |
| Cc1n[nH]c2c1CN(C(=O)CCl)CC2 | -0.966 | -0.554 | -0.696 | -1.43 (active) | -0.801 | -1.32 (active) | -0.674 |
| Cl.O=C(CCl)N1CCC(Cc2nccs2)C1 (stereo not given) | -0.185 | 0.0118 | -0.239 | -0.308 | -0.239 | -0.507 | -0.104 |
| NC(=O)C1CCCN(C(=O)CCl)C1 (stereo not given) | -0.185 | -0.0378 | 0.103 | 0.0487 | -0.0803 | -0.698 | 0.00724 |
| COCC[C@@H](NC(=O)CCl)c1ccccc1 | -0.0256 | 0.0932 | -0.0591 | -0.208 | -0.159 | -0.681 | 0.231 |
| CC1CCc2onc(CNC(=O)CCl)c2C1 (stereo not given) | 0.195 | 0.152 | -0.305 | -0.691 | -0.252 | -0.538 | 0.146 |
| Cc1ccc(CN(CCO)C(=O)CCl)cc1 | -0.468 | -0.204 | -0.439 | -0.837 | -0.351 | -1.16 (active) | -0.163 |
| O=C(CCl)NCCC1COCCO1 (stereo not given) | -0.31 | 0.182 | -0.163 | -0.547 | -0.0395 | -0.194 | -0.308 |
| O=C(CCl)Nc1cc2c(cc1Cl)OCCCO2 | 0.443 | 0.0196 | 0.0208 | -0.506 | -0.0168 | -0.0467 | 0.361 |
| Cc1cccc(N(CCC#N)C(=O)CCl)c1C | 0.294 | 0.0536 | -0.0559 | -1.26 (active) | -0.386 | -0.934 | 0.144 |
| CC(O)CC1CCN(C(=O)CCl)CC1 (stereo not given) | 0.0435 | -0.0578 | -0.0758 | -0.714 | 0.0392 | 0.164 | -0.124 |
| COc1ccccc1C(C)NC(=O)CCl (stereo not given) | -0.445 | -0.212 | -0.15 | -0.696 | -0.277 | -0.788 | -0.23 |
| O=C(CCl)NC1CCC2(CC1)OCCO2 | -0.379 | -0.104 | -0.473 | -0.565 | -0.399 | -0.544 | -0.297 |
| CC(NC(=O)CCl)c1cc2n(n1)CCCC2.Cl (stereo not given) | 0.229 | 0.0045 | 0.0101 | -0.631 | -0.0486 | 0.22 | -0.00538 |
| CN(C)C(=O)c1ccc(CNC(=O)CCl)cc1 | 0.565 | 0.0173 | -0.167 | -0.516 | -0.0353 | -0.474 | 0.0763 |
| Cc1ccc2nnc(CNC(=O)CCl)n2c1 | 0.487 | -0.0917 | -0.119 | -0.36 | -0.342 | 0.244 | 0.241 |
| O=C(CCl)N(C1=CCCCC1)C1CC1 | 0.309 | -0.0543 | -0.118 | -0.435 | -0.351 | 0.0561 | -0.0863 |
| Cl.O=C(CCl)N[C@H]1C[C@@H](n2cccn2)C1 | -0.599 | 0.0814 | 0.0298 | -0.369 | 0.122 | -0.284 | -0.324 |
| COc1ccc(-c2csc(NC(=O)CCl)n2)cc1 | -0.576 | -0.0937 | -0.257 | -0.479 | -0.528 | -2.09 (active) | -0.00199 |
| CS(=O)(=O)N1CCCN(C(=O)CCl)CC1 | 0.0618 | -0.0587 | -0.154 | -0.261 | -0.224 | -0.469 | 0.146 |
| O=C(CCl)N1CCc2nc[nH]c2C1c1ccc(Cl)cc1 (stereo not given) | -0.893 | 0.194 | -0.0219 | -1.15 (active) | -0.000874 | -1.05 (active) | -0.117 |
| O=C(CCl)NCCC1=CCCCC1 | 0.347 | 0.0951 | -0.215 | -0.191 | -0.0991 | -0.159 | 0.16 |
| Cc1cc(CC(C)NC(=O)CCl)n[nH]1 (stereo not given) | -0.165 | -0.131 | -0.595 | 0.0154 | -0.232 | -0.68 | 0.241 |
| O=C(CCl)N(C1CCCC1)C1CCS(=O)(=O)C1 (stereo not given) | 0.335 | -0.112 | -0.128 | -0.372 | -0.386 | -0.121 | 0.15 |
